Source: PubChem BioAssay (National Center for Advancing Translational Sciences (NCATS))
L3MBTL1 block – qHTS Assay for the Inhibitors of L3MBTL1. 0.66% of 230,000 active. AlphaScreen L3MBTL1–H3K9me1 peptide binding. Potency, µM (highest dose often 57.1 µM), hits mostly inhibitors. Lethal(3)malignant brain tumor-like protein 1 (Homo sapiens), Q9Y468; further: nearly all actives have a fitted effect of over 60% in size
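Displacement of a biotinylated histone H3(1-15) peptide monomethylated at Lys9 (75 nM) from L3MBTL1 (50 nM) was measured by AlphaScreen after a 30 min room-temperature compound incubation; cefsulodin titration served as intraplate control.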
HP1b chromo inh – HTS for Inhibitors of HP1-beta Chromodomain Interactions with Methylated Histone Tails | Chromobox protein homolog 1 (Homo sapiens), P83916 | AlphaScreen HP1-beta / biotin-H3K9me3 peptide binding | Potency, µM (highest dose often 114 µM), usual class: inhibitors | 0.56% of 390,000 active; further: nearly all actives have a fitted effect of over 70% in size
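HP1-beta protein (50 nM final) preincubated 30 min at room temperature with biotinylated H3(1-18)K9me3 peptide (50 nM) in PBS pH 7.4, 0.01% Tween-20, then compound added for 30 min. AlphaScreen streptavidin donor/nickel chelate acceptor beads (10 ug/mL final), 30 min dark, luminescence read.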
BAZ2B block – qHTS Assay for Inhibitors of BAZ2B; Potency, µM (titrated, usually from 114 µM), actives largely listed as inhibitors; AlphaScreen BAZ2B-H3K14Ac peptide displacement; 4.4% of 360,000 active; further: nearly all actives have a fitted effect of over 60% in size
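Multi-concentration screen (max 110 uM) measuring displacement of acetylated histone H3 peptide from BAZ2B by AlphaScreen, using 50 nM protein, 50 nM peptide and 10 ug/mL streptavidin donor plus Ni-chelate acceptor beads.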
JMJD2A Tudor inh – qHTS Assay for Inhibitors of JMJD2A-Tudor Domain. 4.4% of 390,000 active. Lysine-specific demethylase 4A (Homo sapiens), O75164. AID 504339, 2011. AlphaScreen JMJD2A-Tudor / H3K4me3 peptide binding. Potency, µM (series often up to 114 µM), most hits filed as inhibitors; further: nearly all actives have a fitted effect of over 50% in size
G9a inh – qHTS Assay for Inhibitors of Histone Lysine Methyltransferase G9a; 8.8% of 350,000 active; G9a H3K9 monomethylation, AlphaScreen, 2 h; Potency, µM (doses to about 102 µM), actives largely listed as inhibitors; Histone-lysine N-methyltransferase EHMT2 (Homo sapiens), Q96KQ7; further: nearly all actives have a fitted effect of over 75% in size
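Quantitative HTS format: methyltransferase activity on a biotin-tagged H3K9 peptide is measured by AlphaScreen, using a rabbit anti-monomethyl-H3K9 antibody with streptavidin donor and anti-IgG acceptor beads. Final levels are 20 nM enzyme, 500 nM peptide, 20 uM SAM; 2 h RT.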
Large screens that a line does not name were inactive. This is a sample that favours compounds with a hit; in the whole collection about 11% have one here. The call rests on the fitted dose curve; in most records, active means well fitted inhibition curve with a large enough effect; inconclusive means small, poorly fitted or top-dose-only effect; inactive means no such curve, though single readings can be large or run the other way.

CCS(=O)(=O)Nc1ccc(C2=NN(C(=O)c3ccco3)C(c3ccco3)C2)cc1 (stereo unspecified)	G9a inh inconclusive
CCOC(=O)c1nc(N2CCN(c3ccc(F)cc3)CC2)c2c(C)noc2n1	none (no result: L3MBTL1 block)
Cc1ccc2nc(Cl)c3cc(C(=O)NCCCN4CCC(C)CC4)sc3c2c1	BAZ2B block inconclusive (no result: L3MBTL1 block)
CCn1c(C)c(C2N3CC4(C)CN2CC(CC)(C3)C4=O)c2ccccc21 (stereo unspecified)	none (no result: L3MBTL1 block)
Cc1ccc(CCNC(=O)c2cc3n(n2)CCCN(Cc2ccc(C)cc2)C3=O)cc1	none (no result: L3MBTL1 block)
CCSc1ncc(Cl)c(C(=O)N2CCN(c3ccc(OC)cc3)CC2)n1	BAZ2B block inconclusive, JMJD2A Tudor inh inconclusive, G9a inh 14µM (no result: L3MBTL1 block)
COc1cccc(/C=N/NC(=O)c2c(-c3ccccc3)noc2C)c1O	BAZ2B block 45µM, JMJD2A Tudor inh inconclusive
COCCNC(=O)C1=CC(c2ccc3c(c2)OCO3)=NS(=O)(=O)N1C	none (no result: L3MBTL1 block)
N#Cc1nc(Nc2cc(F)cc(F)c2)c2ncn(CCO)c2n1	none (no result: L3MBTL1 block, HP1b chromo inh, BAZ2B block, G9a inh)
Oc1ccc2c(c1)OCC1(O)Cc3cc(O)c(O)cc3C21 (stereo unspecified)	HP1b chromo inh inconclusive, JMJD2A Tudor inh 20µM (no result: L3MBTL1 block, BAZ2B block)
C=CCn1c(SCC(=O)NNC(=S)Nc2ccccc2)nnc1-c1ccccc1	none
CC1=NN(c2ccc(S(=O)(=O)O)cc2C)C(=O)C1	BAZ2B block 56.2µM, JMJD2A Tudor inh 50.1µM, G9a inh 25.1µM
CO/N=C/c1ccc(Oc2ccc(C)cc2)c([N+](=O)[O-])c1	JMJD2A Tudor inh 13µM
Cc1cc(C)cc(N=Cc2[nH]c3ccc(Br)c(Cl)c3c2O)c1	HP1b chromo inh inconclusive, BAZ2B block inconclusive, JMJD2A Tudor inh inconclusive, G9a inh 13µM
COc1cccc(-c2cc(C(=O)Nc3ccc(F)cc3)[nH]n2)c1	none (no result: L3MBTL1 block)
CCOC(=O)C1=C(C)N=c2sc(=C(C)C)c(=O)n2C1c1ccc(N(C)C)cc1 (stereo unspecified)	JMJD2A Tudor inh 89µM (no result: L3MBTL1 block, BAZ2B block, G9a inh)
CC1CCN(S(=O)(=O)c2ccc3c(c2)c(=O)c(C(=O)N2CCN(c4cccc(Cl)c4)CC2)cn3C)CC1	none (no result: L3MBTL1 block, BAZ2B block)
COc1ccc(C)cc1S(=O)(=O)n1c([N+](=O)[O-])cnc1C	G9a inh inconclusive
Cc1ccc(S(=O)(=O)Nc2ccc3nc(C)sc3c2)cc1	none
CCc1ccc2occ(CC(=O)NCc3ccccc3)c2c1	none (no result: L3MBTL1 block)
COc1cc(NC(=O)c2ccc3c(SCC(=O)O)c4c(nc3c2)CCC4)cc(OC)c1OC	BAZ2B block 89µM (no result: L3MBTL1 block, G9a inh)
COc1cc(CNc2nnnn2C)cc(OC)c1OC	G9a inh inconclusive
Cc1ccc(C)n1C1CCS(=O)(=O)C1 (stereo unspecified)	G9a inh 56µM
CC1Cc2ccccc2N1Cc1ccc([N+](=O)[O-])cc1 (stereo unspecified)	HP1b chromo inh 32µM, BAZ2B block 35µM, JMJD2A Tudor inh 45µM, G9a inh 40µM (no result: L3MBTL1 block)
CCCCc1c(O)nc(SCCC(=O)O)[nH]c1=O	none (no result: L3MBTL1 block, HP1b chromo inh, JMJD2A Tudor inh)
COc1cc2c3nnc(-c4ccc(F)cc4)c-3cn(Cc3ccc(F)cc3)c2cc1OC	G9a inh 50µM (no result: L3MBTL1 block)
CC(C)C[C@@H](CNCC(=O)[C@H](Cc1c[nH]c2ccccc12)NC(=O)c1[nH]cnc1C(=O)N[C@@H](C)CN)NC(=O)c1nc[nH]c1C(=O)N[C@@H](Cc1ccccc1)C(=O)O	JMJD2A Tudor inh inconclusive (no result: L3MBTL1 block, BAZ2B block, G9a inh)
Cc1cc(C(=O)NNC(=S)NC(=O)/C=C/c2ccccc2Cl)n[nH]1	BAZ2B block 22µM, JMJD2A Tudor inh 50µM, G9a inh 28µM (no result: L3MBTL1 block)
CC(C)C1Nc2ccc(C(=O)NC3CCCCC3)cc2NC1=O (stereo unspecified)	none (no result: L3MBTL1 block)
CCOc1cccc2sc(N(CCN(C)C)C(=O)c3ccc4ccccc4c3)nc12	BAZ2B block inconclusive, JMJD2A Tudor inh inconclusive, G9a inh 50µM (no result: L3MBTL1 block)
O=C(Nc1cccc2ncccc12)c1ccco1	none (no result: L3MBTL1 block)
COC(=O)CSc1nnc(NC(=O)C2CC(=O)N(c3ccc(F)cc3)C2)s1 (stereo unspecified)	G9a inh 40µM (no result: L3MBTL1 block)
Cc1sc(NC(=O)C2CCCO2)c(C(N)=O)c1C (stereo unspecified)	HP1b chromo inh inconclusive, JMJD2A Tudor inh inconclusive, G9a inh 7.9µM
